High-throughput results deposited in PubChem by Center for Chemical Genomics, University of Michigan.
Dicer inh = human Dicer pre-microRNA cleavage inhibition; cat-ELCCA pre-miR-21 Dicer processing, chemiluminescence; active compounds read high; 47,000 tested, 6% active; z-score at 25 µM; Q9UPY3; in the data active means z-score above about 3, passing the limit was not always enough;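 further: plate controls were vehicle for no effect and no enzyme for full effect; higher signal means more uncleaved substrate so more Dicer inhibition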
Active calls of the source: *. Only a selection was taken, and hits are over-represented in it overall.

SMILES	Dicer inh
O=[N+]([O-])c1ccc(N/N=C2\CCSc3ccc(Cl)cc32)cc1	0.41
COc1ccc(OC)c(SCC(=O)O)c1	-1.8
CCOC(=O)Oc1ccc2c(=O)c(Oc3ccc(C(C)(C)C)cc3)coc2c1	1.5
O=S(=O)(c1ccccc1)N1CCCC1c1cccs1 (stereo unspecified)	-0.38
COc1nccnc1NS(=O)(=O)c1ccc(NC(=O)c2cc(Cl)cc(Cl)c2)cc1	2.2
CCOC(=O)n1c(=S)oc2ccccc21	1.6
CC(NC1CCCCC1)c1ccccc1 (stereo unspecified)	1.3
Nc1nc(NC(=O)CCCC(=O)O)nn1-c1ccccc1	16*
CCN(CC)c1ccc(C(Nc2ccccn2)c2ccc3cccnc3c2O)cc1 (stereo unspecified)	2.8
CCOC(=O)CSc1nc(C)c2ccccc2n1	0.21
CN1CCN(c2nc3c(c(=O)n(C)c(=O)n3C)n2Cc2c(F)cccc2Cl)CC1	0.87
O=C(NC(=O)c1ccccc1F)NN(Cc1c(F)cccc1Cl)c1ccccc1	-0.23
Cc1cc(C)c(C#N)c(SCC(=O)Nc2nnc(-c3cccs3)s2)n1	-1.2
Cc1ccc2oc(=O)n(Cc3ccccc3OC(C)C)c2c1	5.1*
CC(C)c1ccc(S(=O)(=O)N(C(=O)c2ccncc2)c2ccc3oc(=O)sc3c2)cc1	0.05
Cc1nc2nc(C)c(CCC(C)C)c(=O)n2[nH]1	-0.5
CCOC(=O)CN1C(=O)C(O)(CC(=O)c2ccc3c(c2)OCO3)c2ccccc21 (stereo unspecified)	0.9
Cc1ccc(C(=O)CSc2nc3ccccc3c(=O)[nH]2)cc1C	-0.87
CCOC(=O)c1c(C)oc2ccc(O)c(CN(C)C)c12	4*
Cc1ccc(CC2CC(=O)N(Cc3ccco3)C2=O)cc1 (stereo unspecified)	3.6*
CCOC(=O)c1c(NC(=O)CCC(=O)OC)sc2c1CCCC2	-1.2
COc1ccc(/C=N/N=C/c2ccc(OC)c(OC)c2)cc1OC	-0.68
O=C(Nc1ccccc1F)NC1CCCc2ccccc21 (stereo unspecified)	4.6*
Cc1onc(-c2c(Cl)cccc2Cl)c1C(=O)N1CC2(C)CC1CC(C)(C)C2 (stereo unspecified)	-0.19
CC(=O)Nc1ccc(N2C(=O)CC(Nc3ccc(N4CCOCC4)cc3)C2=O)cc1 (stereo unspecified)	-1.3
SMILES	Dicer inh
Cc1csc2c(=O)n(CCO)c(=O)[nH]c12	4.6*
FC(F)(F)C1CCN(c2ccc(-c3nc(-c4ccccc4)cs3)cn2)CC1	-1.4
COC(=O)C1=C(C)NC2=C(C(=O)CC(C)(C)C2)C1c1ccc(OCc2ccc(Cl)cc2)c(OC)c1 (stereo unspecified)	0.21
CN(C)S(=O)(=O)n1nc(/C=C/c2ccccc2Cl)nc1-c1ccccc1O	8.1*
Cc1cc(NC(=O)c2cc(Cl)cc(Cl)c2)n(-c2ccccc2)n1	-2
Cc1cccc(NC(=S)N(CCC#N)C2CCCCC2)c1	-0.52
Cc1cccc(C)c1OCC(O)Cn1c(C)[n+](C)c2ccccc21 (stereo unspecified)	-0.63
N[C@@H](Cc1cc(I)c(Oc2cc(I)c(O)c(I)c2)c(I)c1)C(=O)O	4.3*
COC(=O)c1c(C)oc2ccc(OC(C)C(=O)O)cc12 (stereo unspecified)	-0.16
Cc1ccc(OCC(O)CN2CCC(C)CC2)c(C)c1 (stereo unspecified)	1.2
O=C1c2cccc3c(Cl)ccc(c23)C(=O)N1c1cccc(O)c1	2.8
COc1ccc(NS(=O)(=O)c2ccc(N)cc2)cc1	0.5
O=[N+]([O-])c1ccc(Cn2ccnc2-c2ccc(C(F)(F)F)cc2)cc1	0.78
Cc1ccc(-c2nnc3c4cnn(-c5ccccc5)c4ncn23)cc1	0.47
CCOC(=O)c1cccc(CO/N=C(\C)c2ccc(Cl)c(Cl)c2)c1	-1.4
CN(CCc1ccccn1)C(=O)Nc1ccccc1	41
CCCCCOCC1CC2(CC(C)(c3csc(Nc4ccccc4)n3)OC2=O)C(=O)O1 (stereo unspecified)	-0.43
O=C(Oc1nsnc1N1CCOCC1)N1CCCCC1	1.5
COc1ccc(-c2noc(COc3ccc(Cl)cc3)n2)cc1	2.8
Cc1c(Cl)cccc1NC(=S)NNC(=O)c1ccccc1Cl	-2.2
O=C(CSc1nc2sc3c(c2c(=O)[nH]1)CCCC3)NCCN1CCOCC1	3.9*
CCCCc1ccc(Nc2ncc(C(=O)OCC)c(C(F)(F)F)n2)c(C)c1	-0.37
CCOCC(=O)Nc1cc(C)on1	3.1*
C=CCN1C(=O)C(O)(CC(=O)c2ccc(C)cc2C)c2ccccc21 (stereo unspecified)	-1
Oc1ccc2ccccc2c1CN1CCN(c2ccc(F)cc2)CC1	-3.4
SMILES	Dicer inh
CS(=O)(=O)N(CC(=O)N1CCc2ccccc2C1)c1cccc2ccccc12	1.7
O=C1C(=O)N(Cc2cccnc2)C(c2ccccc2F)/C1=C(\O)c1ccc(F)cc1 (stereo unspecified)	1.1
C(=N\Nc1ncnc2sc(-c3ccccc3)cc12)/c1cccs1	1.1
COC(CNC(=S)Nc1cc(Cl)c(Cl)cc1Cl)OC	-0.66
CCCc1cc(=O)[nH]c(SCc2ccccc2Cl)n1	-3.9
N#CCC(=O)NNC(=S)Nc1ccccc1	-1.2
FC(F)(F)COc1ccc(-c2n[nH]c(=S)n2-c2ccc(Cl)cc2)cn1	-0.82
COC(=O)c1ccc(S(=O)(=O)N2CCCCCC2)n1C	0.18
COc1ccc2nc(C)cc(-n3nc(C)cc3C)c2c1	0.47
CC1=CCC2C(=O)N(c3ccc(Br)c(C)c3)C(=O)C2C1 (stereo unspecified)	-1.1
CCOC(=O)CCN1C(=O)c2ccccc2C1=O	0.31
Cc1cccnc1Nc1nc(-c2ccccn2)cs1	-3.3
Cc1ccccc1CN1C(=O)C(O)(CC(=O)c2ccco2)c2cc(Cl)ccc21 (stereo unspecified)	2.3
CCOC(=O)/C(C)=N/Nc1ccccc1	-1
CCOc1ccc2nc(NC(=O)c3cccs3)sc2c1	4*
Cc1cc(C)nc(N2CCN(C(=O)CSc3nc4ccccc4nc3N3CCCCC3)CC2)n1	2.6
CCOC(=O)Oc1ccc2c(=O)c(Oc3ccccc3Br)coc2c1	0.73
CSC(SC)=C(C#N)c1ccc(Cl)cc1Cl	-0.31
COC(=O)C(O)(NC(=O)c1ccccc1Cl)C(F)(F)F (stereo unspecified)	3.9*
O=C(Nc1csc(C(F)(F)F)c1-c1ccccc1)C(Cl)Cl	1.1
COC(=O)c1ccc(Cl)cc1N(CCCC#N)S(=O)(=O)c1ccc(OC)c(OC)c1	0.8
O=C(c1ccc2c(c1)CCO2)N1CCN(C(=O)c2ccc3c(c2)CCO3)CC1	-0.49
Cc1ccc(C)c(NS(=O)(=O)c2ccc3c4c(cccc24)C(=O)N3)c1	2.6
Cc1nc2sc3c(N4CCOCC4)ncnc3c2c2c1COC(C)(C)C2	1.9
COc1cccc(N2C(=O)C3C4c5ccccc5C(c5ccccc54)C3C2=O)c1 (stereo unspecified)	3.7*
SMILES	Dicer inh
Cc1ccc2oc(NC(=O)N3CCOCC3)cc(=O)c2c1	-0.18
O=C(Nc1nccs1)c1cc2ccccc2o1	-3.5
CCOc1cccc(C2Nc3ccc(C)cc3-c3cc(C)nn32)c1O (stereo unspecified)	1.5
O=C(Cc1ccc(Cl)cc1)n1cc(Cl)cn1	0.5
Cn1c(=O)c2c(nc(NCCO)n2Cc2cccc3ccccc23)n(C)c1=O	3.1*
CC1(C)C2CCC13CS(=O)(=O)N1OC13C2 (stereo unspecified)	-1.1
Cn1c(/C=C/c2cn(Cc3ccccc3)c3ccccc23)nc2ccccc2c1=O	10
